Results published in PubChem BioAssay (NCI).
Compounds without any hit were thinned out: in the full panel of roughly 83,000, 20% have a hit.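 Assay: single dose, 48 h. Readout: percent growth (0 = no net growth; negative = cell death). Active: <10.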 Activity calls are given as the source filed them.

tested on: HCT-116 colon; assay: NCI-60 one-dose screen, 48 h (100 = growth as untreated, 0 = no growth, -100 = all killed); settings: 10 µM unless noted
Protocol: Growth inhibition of the HCT-116 human tumor cell line is measured as a screen for anti-cancer activity. Cells are grown in 96 well plates and exposed to the test compound for 48 hours. Compounds are tested at a single concentration, which is 10^-5 M for most compounds. The reported endpoint is percent growth (GI% or GIPRCNT), where numbers from 0 - 100% represent growth inhibition, and numbers from -100% - 0 represent cell death. For example, a value of 40 represents 60% growth inhibition. A value of 0 means no net growth occurred over the course of the experiment. A value of -40 indicates 40% of cells at the beginning of the experiment died by the end of the experiment. A value of -100 means all cells are dead at the end of the experiment.
NCI-60 Human Tumor Cell Lines Screen was performed using the standard one-dose NCI protocol, which is described in more detail at https://dtp.cancer.gov/discovery_development/nci-60/default.htm.
Compounds with GIPRCNT values below 10 were considered active. Activity score was based on GIPRCNT using the following formula: […]
Score is 0 for GIPRCNT values of 100 or above, 50 for GIPRCNT values of 0, and 100 for GIPRCNT values of -100.

| SMILES | growth |
| --- | --- |
| COc1cc(OC)c2c(=O)cc(-c3ccccc3)oc2c1 | 88.9% (inactive) |
| O=C(Nc1ccc(-n2cc(-c3ccncc3)c(-c3ccc(Cl)c(O)c3)n2)cc1)c1ccc(Cl)c(C(F)(F)F)c1 | -100% (active) |
| Nc1cc(N)c2nc(NCCc3ccc(Cl)c(Cl)c3)cnc2c1 | -42.5% (active) |
| CCC(C)C1NC(=O)C(CC(C)C)NC(=O)C(C)NC(=O)C(C(C)C)NC(=O)C(CCCCN)NC(=O)C(CC(C)C)NC(=O)C(C(C)C)NC(=O)[C@H](C)NC(=O)C(C(C)CC)NC(=O)C(CCCN=C(N)N)NC(=O)C(CCCCN)NC(=O)C(CCCN=C(N)N)NC(=O)C(CCCCN)NC(=O)C([C@H](C)CC)NC(=O)C(CCCCN)NC1=O (stereo not given in full) | 3.67% (active) |
| Cc1ccc(NCc2cn(-c3ccc(C(=O)O)cc3)nc2-c2ccc(C(=O)O)cc2)cc1 | 100% (inactive) |
| Cc1ccc(C(=O)Nc2ccc(CN3CCN(C)CC3)c(C(F)(F)F)c2)cc1C#Cc1cncc2ncccc12 | -84.7% (active) |
| CC(=O)CCS(=O)c1ccccc1 (stereo not given) | 102% (inactive) |
| COC(=O)C(C(=O)OC)C(Br)C(Br)C(Br)c1ccccc1 (stereo not given) | 16.5% (inactive) |
| Nc1ccc(N=Nc2ccccc2)c2cc(S(=O)(=O)O)ccc12 | 104% (inactive) |
| COc1cc(C(=O)Nc2ccc(N(C)C)cc2)cc(OC)c1OC | 89% (inactive) |
| Nc1ccc(S(=O)(=O)Nc2cc(F)cc(F)c2)cc1 | 109% (inactive) |
| CC#Cc1nc(Nc2cc(C)[nH]n2)c2ccccc2n1 | -15.7% [100 µM] (active) |
| COc1ccc2cc(C(C)C(=O)Nc3ccc(S(=O)(=O)Nc4cc(C)on4)cc3)ccc2c1 (stereo not given) | 96.5% (inactive) |
| CC(C)(C)C(=O)OCOP(=O)(OCOC(=O)C(C)(C)C)C1CC(O)N(O)C1=O (stereo not given) | 20.9% (inactive) |
| CCCCCCCCC(=O)Nc1ccc(O)cc1 | 101% (inactive) |
| COc1cc(NC(C)CCCN)c2nccc(C)c2c1OC (stereo not given) | 93.1% (inactive) |
| Cc1nc(N)sc1C(=O)NCCO | 99.6% (inactive) |
| CC1(C)N=C(N)N=C(N)N1c1cccc(CCCCOc2ccccc2)c1 | 11.3% (inactive) |
| Cc1cc2c(-c3nc4ccccc4[nH]3)c(O)c(O)cc2c(O)c1-c1c(C)cc2c(-c3nc4ccccc4[nH]3)c(O)c(O)cc2c1O | 7.37% (active) |
| O=C1/C(=C/c2ccc(Cl)cc2)CCC/C1=C\c1ccc(Cl)cc1 | -42.6% (active) |

| SMILES | growth |
| --- | --- |
| CCCCCCCCCCN1CC2CCCCC2C1 (stereo not given) | 53.6% (inactive) |
| N=C(N)c1ccc(-c2ccc(-c3ccc(Cl)cc3)s2)s1 | -98.4% (active) |
| N=C(N)c1ccc(-c2ccc(-c3cc(Cl)cc(Cl)c3)s2)cc1 | -78.7% (active) |
| COc1cc(-c2c3c(cn2CCN2CCCCC2)-c2oncc2CC3)cc(OC)c1OC | 89.5% (inactive) |
| CC(C)(C)OC(=O)N1C/C(=C\c2ccccc2)C(=O)/C(=C/c2ccccc2)C1 | 80.7% (inactive) |
| Oc1ccc([S+](c2ccc(O)cc2)c2ccc(O)cc2)cc1 | 107% (inactive) |
| CC(=O)Nc1ccc(C(=O)/C=C/c2ccc(N(C)C)cc2)cc1 | 102% (inactive) |
| Cc1ccc(C(=O)C(Br)C(Br)c2ccccc2)cc1 (stereo not given) | -65.7% (active) |
| Oc1ccccc1\C=N/N=C/C=C/c1ccccc1 | 103% (inactive) |
| CCCCCCN(CCCCCC)CCC(=O)Nc1ccc(S(=O)(=O)c2ccc(NC(=O)CCN(CCCCCC)CCCCCC)cc2)cc1 | 61.2% (inactive) |
| CCOC(=O)/C(C#N)=C(/CC)OCC | 92% (inactive) |
| O=C(Cc1ccccc1[N+](=O)[O-])c1ccc2c(c1)OCO2 | 103% (inactive) |
| COC(=O)c1ccc(C(=Nc2ccc(N(C)C(=O)CN3CCN(C)CC3)cc2)c2c(O)[nH]c3ccc(C(=O)OC)cc23)cc1 | 10.9% (inactive) |
| COc1cc(NC(C)CCCN)c2nc(C)ccc2c1OC (stereo not given) | 102% (inactive) |
| Clc1ccc(N/N=C(/c2ccccc2)c2ccccn2)nc1 | 5.31% (active) |
| COc1ccc(-c2cn3ccnc3c(-c3ccc4ncn(C5CCCCC5)c4c3)n2)cc1 | 8.72% (active) |
| CC(=O)/C(=C\c1c(-c2ccccc2)[nH]c2ccccc12)S(=O)(=O)c1ccccc1 | 9.03% (active) |
| COc1ccc(CN2C(=O)/C(=C\C(=O)c3ccc(OCCN4CCCCC4)cc3)c3ccccc32)cc1 | 4.2% (active) |
| CCc1ccc(C(=Nc2ccc(N(C)C(=O)CN3CCN(C)CC3)cc2)c2c(O)[nH]c3ccc(C(=O)OC)cc23)cc1 | -67.9% (active) |
| COc1ccccc1CNCCCN1C(=O)c2ccc3c4c(ccc(c24)C1=O)C(=O)N(CCCNCc1ccccc1OC)C3=O | -60.5% (active) |
